What is called Inhibition is the drop in the measured response relative to a control, in per cent.

Among all 21,000 compounds or so, fewer than 10 showed an effect of 50% or more. These entries were drawn from the full list. Entries with a potency or affinity are not part of this list.

The subject of the assay is Acinetobacter baumannii. The note with it: Concentration 32 ug.mL-1; ASSAY_TEST Inhibition of Bacterial Growth; detection method Absorption (OD600); MEDIA CAMHB; plate type 384well; NBS; CORNING #3640; time 18 hr.
In the case of `C#CCN(C)c1nc(NCCC2CCN(Cc3ccccc3)CC2)c(C#N)cc1C#N.Cl`, the Inhibition is reported as -7.83%.

`CCOC(=O)C1=C(C)Oc2nc3c(c(N)c2C1c1nccn1C)CCC3` (stereo not given): the Inhibition was determined as 0.84%.

`Nc1nc(N)c(C=O)c(-c2ccccc2)c1C=O`: the Inhibition is on record as 5.37%.

On to `Cn1ccnc1C1C2=C(CC(C)(C)CC2=O)Oc2nc3c(c(N)c21)CCCC3` (stereo not given), for which the Inhibition was -5.19%.

On to `N#CC1=C(Cl)Oc2c(ccc3ccccc23)C1c1ccc([N+](=O)[O-])cc1` (stereo not given), for which the Inhibition is on record as -15.4%.

The values above are taken from ChEMBL document CHEMBL4513135, “CO-ADD screening of IQOG CSIS (Spain) compounds”.
